Data from PubChem BioAssay (NCI).
The panel holds about 83,000 compounds, 20% with a hit somewhere; the sample as a whole holds those more often.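 Activity criterion: percent growth below 10, measured after cells in 96-well plates were exposed to a single compound concentration for 48 hours.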 Unmarked numbers belong to inactive results.

These molecules were tested on 786-0 renal (assay: NCI-60 one-dose screen, 48 h (100 = growth as untreated, 0 = no growth, -100 = all killed)). Conditions: 10 µM unless noted.
For `O=C(O)C1CN(c2cccc(Cl)c2)N(c2cccc(Cl)c2)C1=O` (stereo not given), the growth was 96.5%. With `COc1ccc2c(c1)c(-c1ccc(-c3cn(C)c4ccc(OC)cc34)[nH]1)cn2C` the growth was 65%. `CCN1CCN(CC(=O)Nc2nc3ccc(NCc4ccc(Br)cc4)cc3s2)CC1` gave a growth of 61.3%. `CC(C)c1ccc(-n2c(=S)[nH]c3sc4c(c3c2=O)CCC(=O)C4)cc1` gave a growth of 102%. `Cc1nc2sc(C(=O)Nc3cccc(Cl)c3)c(N)c2cc1C(O)c1ccccc1` (stereo not given) showed a growth of 36.8%. `Cc1cscc(C)c1=S` gave a growth of 103%. In the case of `COc1ccc(C2=NN(C(=O)c3cc(OC)c(OC)c(OC)c3)C(c3ccc(N(C)C)cc3)C2)cc1` (stereo not given), the growth is reported as 13.6%. `CN(C)c1ccc(/C=C2/C=C(c3ccccc3)OC2=O)cc1` showed a growth of 100%. Molecule `CN1CCN(c2ccc3c(c2)nc(NNC(=O)c2cnccn2)c2cccn23)CC1` has a growth of 17.6%. `CN(CCC#N)c1ccc(/C=C2\NC(=O)NC2=O)cc1` gave a growth of 88%. Work on `COc1ccc(C(c2cc(OC)c(OC)c(OC)c2)N2CCCC2)cc1` (stereo not given) yielded a growth of 93.4%. `O=C(/C=C/c1ccc(Br)cc1)c1ccc(-n2cc(CN3CCN(c4cc5c(cc4F)c(=O)c(C(=O)O)cn5C4CC4)CC3)nn2)cc1` was tested, and the growth was 76.7%. In the case of `CCOC(=O)n1cc(-c2nonc2-c2cn(C)c3ccccc23)c2ccccc21`, the growth is reported as 48%. Work on `CCOC(=O)c1n[nH]n2c1nc(=O)c1cnn(C)c12` yielded a growth of 106%. `C#CC#CC#CC#CC#CC#CC#CC#CCC1OCC(COC(=O)O[C@@H](C(=O)O[C@H]2C[C@@]3(O)[C@@H](OC(=O)c4ccccc4)[C@@H]4[C@]5(OC(C)=O)CO[C@@H]5C[C@H](O)[C@@]4(C)C(=O)[C@H](OC(C)=O)C(=C2C)C3(C)C)[C@@H](NC(=O)c2ccccc2)c2ccccc2)O1` (stereo not given in full) showed a growth of 32.1%.
